Assay [1] is described as follows: qHTS for differential inhibitors of proliferation of Plasmodium falciparum line 3D7 (AID 1876). Further: potency means the concentration at half of the fitted maximal effect.
A short description of assay [2]: qHTS for differential inhibitors of proliferation of Plasmodium falciparum line W2 (AID 1883).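 Further: potency means the concentration at half of the fitted maximal effect; parasites grown with compound for 72 h before lysis and staining.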 Conditions: Potency: Plasmodium falciparum W2 proliferation inhibition. A general note: In qHTS, concentration-response curves come from the screen itself.
Assay [3] is described as follows: qHTS for differential inhibitors of proliferation of Plasmodium falciparum line HB3 (AID 1886).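 Further: potency means the concentration at half of the fitted maximal effect; parasites grown with compound for 72 h before SYBR Green readout.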 The conditions noted are these: Potency: Plasmodium falciparum HB3 proliferation inhibition.
Assay [4] can be described thus: Validation screen for inhibitors of Lassa infection (AID 463096; calls by dose curve; further: on the % scale 0 is the no-effect control and ±100 the full control effect).
Assay [5] can be described thus: HepG2 viability counterscreen (readout 2: ATP content) against the NCATS DSHEA and TCM libraries (AID 1794840). Further: 0% is about no effect. The essentials:
(§1)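 HepG2 cells (1,000 cells/well) attached ~4 h, then treated ~24 h at 37C with substances. Protease activity read by GF-AFC (25 uM final, 30 min, Ex/Em 380/510 nm); ATP content then by CellTiter-Glo luminescence.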
(In general: Counterscreens check selectivity or assay interference.)

The nature of assay [6]: HepG2 viability counterscreen (readout 1: protease activity) against the NCATS DSHEA and TCM libraries (AID 1794841).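 Further: cells exposed to compounds for about 24 h before the protease read; 0% is about no effect.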 The method, boiled down:
as §1

Assay [7] concerns the target Cytochrome P450 2C19 (Homo sapiens) (UniProt P33261). Description: qHTS for inhibitors of CYP2C19 against the NCATS DSHEA and TCM libraries (AID 1919974).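 Further: luminescence from luciferin released by CYP2C19 oxidation of a pro-luciferin substrate; on the % scale 0 is the no-effect control and ±100 the full control effect.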 The essentials:
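Luminescent P450-Glo readout. Enzyme plus pro-luciferin substrate in manufacturer buffer (typically 100 mM KPO4); 15 min RT preincubation; 1x NADPH regenerating system, 30-45 min RT in the dark; detection reagent 30 min.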

Assay [8] can be described thus: KB-3-1 P-gp reporter qHTS against the NCATS DSHEA and TCM libraries (AID 1919975). Further: 0% is about no effect. The method, boiled down:
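Parental KB-3-1 human cervical adenocarcinoma cells (500 cells/well, DMEM + 10% FBS) were treated with substances for ~72 h at 37C; viability was read by CellTiter-Glo luminescence.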

For assay [9], the target named is Cytochrome P450 1A2 (Homo sapiens) (UniProt P05177). Put plainly: qHTS for inhibitors of CYPIA2 against the NCATS DSHEA and TCM libraries (AID 1919976). Further: potency means the concentration at half of the fitted maximal effect. The method, boiled down:
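Human CYP1A2 with its pro-luciferin substrate in supplier buffer (typically 100 mM KPO4) was pre-incubated with compounds 15 min at RT. Reaction was started with 1x NADPH regeneration solution and run 30-45 min at RT in the dark, then luminescence was read after P450-Glo detection reagent (30 min RT).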

Assay [10] is described as follows: qHTS Counterscreen for compound interference against the NCATS DSHEA and TCM libraries (AID 1919978). Further: % of control where 0% means no effect. The conditions noted are these: firefly luciferase detection reagent interference, luminescence. The essentials:
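D-luciferin (1 uM final) or 100 mM potassium phosphate buffer alone was preincubated 15 min at RT with compounds (19.5 nM to 39.8 uM final). Luciferin detection reagent was then added and luminescence read after 30 min at RT.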

Assay [11] is described as follows: Dual reporter qHTS for agonist of Pregnane X Receptor (hPXR) against the NCATS DSHEA and TCM libraries: Fluorescence readout (AID 1920058). Further: 0% is about no effect. The essentials:
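hPXR-Luc HepG2 cells (2000/well) in phenol red-free medium with charcoal-stripped FBS attached for 5 h, then were exposed to compounds for about 24 h at 37 °C. Viability was read by CellTiter-Fluor fluorescence (Ex/Em 405/540 nm) after 1 h.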

A short description of assay [12]: Dual reporter qHTS for antagonist of Pregnane X Receptor (hPXR) against the NCATS DSHEA and TCM libraries: Fluorescence Readout (AID 1920061). Further: 0% is about no effect. The method, boiled down:
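Antagonist mode: rifampicin 2 uM final co-added with compounds to hPXR-LucHepG2 cells for 24 h at 37C. Viability by CellTiter-Fluor, Ex/Em 405/540 nm, 1 h; reporter by ONE-Glo luminescence.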

Assay [13] concerns the target Glutathione peroxidase 1 (Homo sapiens) (UniProt P07203). Put plainly: Primary qHTS Assay for Inhibitors of Recombinant Selenoprotein Glutathione Peroxidase 1 (GPX1) (AID 1845191). Further: nearly all actives have a fitted effect of over 65% in size. The method, boiled down:
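GR-coupled assay: compounds preincubated 30 min at room temperature with GPX1, then reaction started with CHP; final 10 nM GPX1, 1 mM GSH, 0.5 mM CHP, 0.5 mM NADPH, 100 nM GR, 0.01% BSA, pH 7.5 Tris buffer. NADPH fluorescence (340/450 nm) read at 0 and 15 min.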

The target in assay [14] is Cytochrome P450 3A4 (Homo sapiens) (UniProt P08684). Put plainly: qHTS Assay for Activators of Cytochrome P450 3A4 (AID 885). Further: nearly all actives have a fitted effect of over 65% in size. The essentials:
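20nM CYP3A4 + 25uM Luciferin-PPXE (=KM), 200mM KPO4; cpd 10 min RT; NADPH regen, 60 min RT; stop w/ detection buffer, 20 min; luminescence. Normalized to 57 uM ketoconazole.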

For assay [15], the target named is Peroxisome proliferator-activated receptor gamma (Homo sapiens) (UniProt P37231). Description: qHTS assay for small molecule antagonists of peroxisome proliferator-activated receptor gamma signaling (AID 588537; active means well fitted inhibition curve with a large enough effect in the signal ratio, with a control signal flat, not every such curve was filed as active; the % refers to the signal ratio;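 further: reporter cells co-stimulated with 50 nM rosiglitazone agonist during compound treatment; % of control where 0% means no effect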). The method, boiled down: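 Step one: plate 3000 HEK293 UAS-bla cells per well in medium with 1% stripped serum and hold 6-6.5 h at 37 C. Step two: add compound and 50 nM agonist for 16 h. Step three: CCF4 loading, fluorescence read.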

For assay [16], the target named is Nuclear receptor subfamily 1 group I member 3 (Homo sapiens) (UniProt Q14994). Description: Primary qHTS for antagonist of constitutive androstane receptor (CAR) against the NCATS DSHEA and TCM libraries (AID 1794836).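 Further: HepG2 cells stably expressing hCAR with CYP2B6 luciferase reporter stimulated by CITCO; series mostly up to about 40 µM.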 The method, boiled down:
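HepG2-CYP2B6-hCAR cells, attached 5 h, given compounds plus CITCO agonist […], incubated 24 h at 37 C. Luciferase luminescence read, multiplexed with CellTiter-Fluor viability (Ex/Em 405/540 nm).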

Assay [17] in a line: qHTS drug screen for cell cycle checkpoint inhibitors in PARPi-resistant BRCA-mutant ovarian cancer cell lines. (AID 1963452; calls by dose curve). The conditions noted are these: PEO1/OlaR viability, CellTiter-Glo luminescence, 96 h, stronger effect = lower value. The essentials: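 PEO1, PEO4 and PEO1/OlaR ovarian cancer cells, 600 per well, exposed 96 h at 37C to a dilution series. Viability read by CellTiter-Glo luminescence, normalized to DMSO and empty wells; activity summarized as Z-AUC.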

Assay [18] is described as follows: qHTS assay for small molecule disruptors of the mitochondrial membrane potential - 1 hr assay (AID 651754; calls by dose curve; further: nearly all actives have a fitted effect of over 35% in size; further: potency means the concentration at half of the fitted maximal effect). The essentials:
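HepG2 cells, attached overnight at 37C, were exposed to compound or DMSO vehicle for 1 hr at 37C, 5% CO2, then stained with Mito-MPS dye for 30 min. Red aggregate versus green monomer fluorescence reports membrane potential.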

Assay [19] deals with Peroxisome proliferator-activated receptor delta (Homo sapiens) (UniProt Q03181). Description: qHTS assay for small molecule antagonists of peroxisome proliferator-activated receptor delta signaling (AID 588535; active means well fitted inhibition curve with a large enough effect in the signal ratio, with a control signal flat, not every such curve was filed as active; the % refers to the signal ratio). The method, boiled down: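 Cells were seeded at 4000 per well in assay medium containing 2% charcoal/dextran FBS and held 5 hrs at 37 C. Compounds were then added for 18 hrs. CCF4 substrate was applied for 2 hrs at room temperature before fluorescence reading.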

The source of these data is PubChem BioAssay (NCATS).

Results filed as inconclusive are left out. Calls of active or inactive are those of the source. Unless noted, the call rests on the fitted dose curve; in most records, active means well fitted curve in the direction sought with a large enough effect; inconclusive means small, poorly fitted or top-dose-only effect, or another doubt; inactive means no such curve, though single readings can be large; an effect the other way counts as inactive or inconclusive.

Cytochrome P450 3A4 (Homo sapiens), sequence (P08684 whole entry, looked up): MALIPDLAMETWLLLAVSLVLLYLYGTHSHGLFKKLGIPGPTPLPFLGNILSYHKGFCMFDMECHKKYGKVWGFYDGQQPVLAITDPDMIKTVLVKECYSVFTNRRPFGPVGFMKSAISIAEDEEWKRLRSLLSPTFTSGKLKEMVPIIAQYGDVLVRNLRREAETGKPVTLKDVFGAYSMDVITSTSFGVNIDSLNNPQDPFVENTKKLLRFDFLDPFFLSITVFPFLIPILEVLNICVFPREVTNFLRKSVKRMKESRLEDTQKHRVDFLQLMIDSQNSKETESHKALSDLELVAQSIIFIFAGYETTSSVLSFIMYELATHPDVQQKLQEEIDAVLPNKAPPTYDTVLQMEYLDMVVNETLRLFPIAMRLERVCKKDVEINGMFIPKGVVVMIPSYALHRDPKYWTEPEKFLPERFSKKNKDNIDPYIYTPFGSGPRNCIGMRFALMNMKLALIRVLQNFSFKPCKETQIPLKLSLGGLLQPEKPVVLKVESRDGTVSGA
Nuclear receptor subfamily 1 group I member 3 (Homo sapiens), sequence (Q14994 whole entry, looked up): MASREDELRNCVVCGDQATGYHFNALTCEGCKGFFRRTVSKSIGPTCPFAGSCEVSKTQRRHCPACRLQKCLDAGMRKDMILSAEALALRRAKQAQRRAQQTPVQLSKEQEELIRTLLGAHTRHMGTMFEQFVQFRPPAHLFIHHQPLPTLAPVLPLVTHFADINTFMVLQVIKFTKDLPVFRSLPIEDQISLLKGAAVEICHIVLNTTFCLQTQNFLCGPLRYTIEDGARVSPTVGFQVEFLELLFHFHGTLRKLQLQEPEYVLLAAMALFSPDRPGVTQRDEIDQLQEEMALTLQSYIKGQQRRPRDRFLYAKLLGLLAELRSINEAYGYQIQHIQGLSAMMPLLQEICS
Glutathione peroxidase 1 (Homo sapiens), sequence (P07203 whole entry, looked up): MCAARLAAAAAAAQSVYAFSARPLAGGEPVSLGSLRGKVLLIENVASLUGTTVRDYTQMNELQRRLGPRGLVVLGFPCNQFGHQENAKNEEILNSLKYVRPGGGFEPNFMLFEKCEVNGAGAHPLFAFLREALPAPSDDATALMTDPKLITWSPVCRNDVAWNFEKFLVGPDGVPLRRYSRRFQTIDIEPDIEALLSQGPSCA
Peroxisome proliferator-activated receptor gamma (Homo sapiens), sequence (P37231 whole entry, looked up): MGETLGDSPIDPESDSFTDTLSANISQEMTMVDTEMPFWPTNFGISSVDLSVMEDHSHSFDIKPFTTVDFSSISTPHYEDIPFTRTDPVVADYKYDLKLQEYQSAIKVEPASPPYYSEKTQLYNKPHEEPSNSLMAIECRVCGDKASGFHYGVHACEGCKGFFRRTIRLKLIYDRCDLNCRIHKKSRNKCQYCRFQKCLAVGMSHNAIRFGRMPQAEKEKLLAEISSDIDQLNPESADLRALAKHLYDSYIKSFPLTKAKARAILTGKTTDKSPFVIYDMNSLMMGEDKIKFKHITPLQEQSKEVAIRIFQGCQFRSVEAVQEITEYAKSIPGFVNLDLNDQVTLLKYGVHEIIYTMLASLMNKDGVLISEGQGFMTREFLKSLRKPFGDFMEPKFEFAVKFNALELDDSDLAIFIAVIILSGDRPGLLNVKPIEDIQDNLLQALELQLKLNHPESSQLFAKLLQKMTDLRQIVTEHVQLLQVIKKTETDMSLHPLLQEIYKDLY
Cytochrome P450 1A2 (Homo sapiens), sequence (P05177 whole entry, looked up): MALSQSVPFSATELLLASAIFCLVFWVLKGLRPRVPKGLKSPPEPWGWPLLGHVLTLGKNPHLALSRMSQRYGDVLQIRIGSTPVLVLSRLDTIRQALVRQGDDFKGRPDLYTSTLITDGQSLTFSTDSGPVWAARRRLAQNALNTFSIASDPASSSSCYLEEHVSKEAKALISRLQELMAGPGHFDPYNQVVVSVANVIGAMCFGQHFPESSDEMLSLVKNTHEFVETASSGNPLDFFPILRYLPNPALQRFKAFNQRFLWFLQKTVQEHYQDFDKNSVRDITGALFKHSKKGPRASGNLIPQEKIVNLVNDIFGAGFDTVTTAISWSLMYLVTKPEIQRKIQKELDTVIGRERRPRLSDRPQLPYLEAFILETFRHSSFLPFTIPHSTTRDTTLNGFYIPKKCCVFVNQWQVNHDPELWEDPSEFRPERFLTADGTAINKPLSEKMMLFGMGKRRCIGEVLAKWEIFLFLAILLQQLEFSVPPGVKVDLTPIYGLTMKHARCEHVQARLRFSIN
Peroxisome proliferator-activated receptor delta (Homo sapiens), sequence (Q03181 whole entry, looked up): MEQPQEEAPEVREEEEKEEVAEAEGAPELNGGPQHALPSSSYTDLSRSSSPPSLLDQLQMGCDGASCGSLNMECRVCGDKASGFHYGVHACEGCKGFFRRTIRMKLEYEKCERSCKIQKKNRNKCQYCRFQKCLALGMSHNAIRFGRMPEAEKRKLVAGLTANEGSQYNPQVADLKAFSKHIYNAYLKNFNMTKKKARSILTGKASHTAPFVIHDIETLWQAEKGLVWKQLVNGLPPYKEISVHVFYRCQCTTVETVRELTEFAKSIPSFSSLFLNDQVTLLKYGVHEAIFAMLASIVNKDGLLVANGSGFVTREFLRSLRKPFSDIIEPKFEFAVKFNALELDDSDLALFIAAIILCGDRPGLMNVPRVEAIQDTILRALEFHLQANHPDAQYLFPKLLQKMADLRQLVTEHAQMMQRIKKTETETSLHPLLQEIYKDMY
Cytochrome P450 2C19 (Homo sapiens), sequence (P33261 whole entry, looked up): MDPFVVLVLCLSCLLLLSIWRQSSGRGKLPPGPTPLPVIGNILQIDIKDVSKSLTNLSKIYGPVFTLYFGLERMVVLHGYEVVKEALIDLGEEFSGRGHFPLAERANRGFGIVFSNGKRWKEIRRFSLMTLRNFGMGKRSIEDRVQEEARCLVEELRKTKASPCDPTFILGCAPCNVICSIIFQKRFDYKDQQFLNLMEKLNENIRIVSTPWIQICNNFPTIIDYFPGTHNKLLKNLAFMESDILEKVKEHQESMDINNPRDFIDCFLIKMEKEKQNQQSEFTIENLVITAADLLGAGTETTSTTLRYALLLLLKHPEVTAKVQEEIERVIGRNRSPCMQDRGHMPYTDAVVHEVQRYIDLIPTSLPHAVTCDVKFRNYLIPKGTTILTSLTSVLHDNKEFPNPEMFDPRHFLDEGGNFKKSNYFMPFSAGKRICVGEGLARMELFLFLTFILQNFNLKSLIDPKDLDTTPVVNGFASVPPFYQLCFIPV

On to `CN1C[C@H](C(=O)N[C@]2(C)O[C@@]3(O)C4CCCN4C(=O)[C@H](Cc4ccccc4)N3C2=O)C[C@@H]2c3cccc4[nH]cc(c34)C[C@H]21` (some centres undefined), for which the Potency in assay [1] was 2 µM (active); in [2], 1.41 µM (active); in [3], 0.891 µM (active). Moreover, the Potency entry in assay [4] was “inactive”.
Take `O=S(=O)(O)O`: the compound was called inactive in assay [5], in [6], in assay [8], in assay [11] and in assay [12]. Further, in [7], the Potency entry was “inactive”. Also, the Potency in assay [9] was 35.5 µM (active). For the same compound, in assay [10], the max response was -1.96% (inactive).
Take `C=CCN1CC[C@]2(C)c3cc(O)ccc3CC1[C@@H]2C`: the Potency entry in [13] was “inactive”.
On to `COC1=CC(=O)O[C@@H](/C=C/c2ccc3c(c2)OCO3)C1`, for which the Potency result in [14] and in assay [15] was “inactive” each time. The compound was called inactive in [5], in assay [6], in assay [8], in assay [11] and in assay [12]. For the same compound, in [9], the Potency is 11.2 µM (active). Besides, the max response in assay [10] was 0.0511% (inactive).
Consider `O=C(OC[C@H]1O[C@@H](OC(=O)c2cc(O)c(O)c(O)c2)[C@H](OC(=O)c2cc(O)c(O)c(O)c2)[C@@H](OC(=O)c2cc(O)c(O)c(O)c2)[C@@H]1OC(=O)c1cc(O)c(O)c(O)c1)c1cc(O)c(O)c(O)c1`, for which, in assay [16], the Potency result is “inactive”.
With `CN1[C@@H]2CC(O)C[C@H]1[C@@H]1O[C@@H]12` (some centres undefined), in assay [13], the Potency entry was “inactive”. In addition, the figures for the Z-AUC in assay [17], in [17] (measured here: PEO1 parental Z-AUC) and in [17] (measured here: PEO4 Z-AUC) were 0.552 (inactive), 0.772 and 1.01, respectively.
Turning to `CCCCC[C@H](O)CC(=O)CCc1ccc(O)c(OC)c1`, the Potency entry in assay [16] is “inactive”.
Turning to `C[C@@H]1OC(O[C@H]2[C@H](O)[C@@H](O)[C@H](OC[C@H]3O[C@@H](OC(=O)[C@]45CCC(C)(C)C[C@@H]4C4=CCC6[C@@]7(C)CC[C@H](OC8OC[C@H](O)[C@H](O)[C@H]8OC8O[C@@H](C)[C@H](O)[C@@H](O)[C@H]8O)[C@@](C)(CO)C7CC[C@@]6(C)[C@]4(C)CC5)[C@H](O)[C@@H](O)[C@@H]3O)O[C@@H]2CO)[C@H](O)[C@H](O)[C@H]1O` (some centres undefined), the Potency entry in [16] is “inactive”.
In the case of `CC(=O)C1=C(O)[C@@H]2[C@H]3c4c[nH]c5cccc(c45)C[C@H]3C(C)(C)N2C1=O`, the Potency result in assay [13] is “inactive”.
As to `O=C(/C=C/c1ccc(O)c2c1[C@H](C(=O)O)[C@@H](c1ccc(O)c(O)c1)O2)O[C@H](Cc1ccc(O)c(O)c1)C(=O)O`, the Potency entry in assay [16] was “inactive”.
As for `O=C(OC[C@H]1O[C@@H](OC(=O)c2cc(O)c(O)c(O)c2)[C@H](OC(=O)c2cc(O)c(O)c(O)c2)[C@@H](OC(=O)c2cc(O)c(O)c(O)c2)[C@@H]1O)c1cc(O)c(O)c(O)c1`, the Potency entry in assay [16] was “inactive”.
As to `CCCCCCCCC/C=C/C(=O)CCc1ccc(O)c(OC)c1`, in assay [16], the Potency result is “inactive”.
`CC(C)(c1ccccc1)c1ccc(O)cc1`: in assay [14], the Potency result is “inactive”. For the same compound, the Potency in assay [18] was 26.6 µM (active).
On to `CCCCOCCOP(=O)(OCCOCCCC)OCCOCCCC`, for which the Potency result in assay [14], in assay [19], in [15] and in [18] was “inactive” throughout.
